This is an account of results in PubChem BioAssay (Tox21).

Where “and” joins values, the source holds several entries; their conditions need not be identical. Equal values may be shown once. Results filed as inconclusive are left out. Where a call stands in place of a potency, no number is given. Calls of active or inactive are those of the source. Unless noted, the call rests on the fitted dose curve; in most records, active means well fitted curve in the direction sought with a large enough effect in the repeat runs; inconclusive means weak or mixed curves; inactive means no such curve, though single readings can be large; an effect the other way counts as inactive or inconclusive.

A short description of one test: qHTS assay for small molecules that induce genotoxicity in human embryonic kidney cells expressing luciferase-tagged ATAD5 - cell viability (AID 651634; calls by dose curve; further: nearly all actives have a fitted effect of over 25% in size). Particulars: HEK293T ATAD5-luc cells viability, CellTiter-Fluor, 15.5 h; series mostly up to 83.3 µM. The gist of the method:
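Cytotoxicity counter-readout: after 15.5 hr compound treatment at 37C, live-cell protease activity in ATAD5-luciferase HEK293T cells measured by CellTiter-Fluor fluorescence, 30 min development at 37C.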
Turning to `CCCCOc1cc(C(=O)NCCN(CC)CC)c2ccccc2n1`, the Potency result was “inactive”.

Turning to `COC(=O)N[C@H](C(=O)N[C@@H](Cc1ccccc1)[C@@H](O)CN(Cc1ccc(-c2ccccn2)cc1)NC(=O)[C@@H](NC(=O)OC)C(C)(C)C)C(C)(C)C`, the Potency result was “inactive”.

On to `COc1ccc(S(=O)(=O)Nc2nnc(CC(C)C)s2)cc1`, for which the Potency entry was “inactive”.

On to `CCN1CC(CCN2CCOCC2)C(c2ccccc2)(c2ccccc2)C1=O` (stereo not drawn), for which the Potency result is “inactive”.

On to `NC/C=C/C(=O)O`, for which the Potency entry was “inactive”.

Regarding `FC(F)(F)C(Cl)(Cl)Cl`, the Potency result is “inactive”.

`COc1ccccc1OCC(O)COC(N)=O` (stereo not drawn): the Potency result was “inactive”.

As for `O=Cc1ccc(F)c(Br)c1`, the Potency result is “inactive”.

For `C=CCc1cc(OC)c(O)c(C(=O)NCCO)c1`, the Potency entry was “inactive”.

With `Cc1cc(NS(=O)(=O)c2ccc(N)cc2)nc(C)n1`, the Potency entry was “inactive”.

Turning to `COc1ccccc1N1CCN(CCCNc2cc(=O)n(C)c(=O)n2C)CC1`, the Potency entry is “inactive”.

Regarding `CCCCCCC`, the Potency result was “inactive”.

With `CCOC(=O)NCCC[Si](OCC)(OCC)OCC`, the Potency result is “inactive”.

As to `O=S(=O)(O)C(F)(F)F`, the Potency entry is “inactive”.

With `C[C@]12C(=O)OC(=O)[C@H]1[C@H]1C=C[C@@H]2C1`, the Potency entry was “inactive”.

Take `CCCCC1CCC(=O)O1` (stereo not drawn): the Potency entry is “inactive”.

With `C1CSCCS1`, the Potency result was “inactive”.

Regarding `CCOc1ccccc1N`, the Potency result was “inactive”.

As for `C=CCCCCCCCCO`, the Potency result is “inactive”.

Take `O=C(C(Cl)Cl)N1CCOC12CCCCC2`: the Potency result is “inactive”.

On to `CC(C)C1=CC2=CC[C@@H]3[C@](C)(CCC[C@@]3(C)C(=O)O)[C@H]2CC1`, for which the Potency result was “inactive”.

A short description of a further test: qHTS assay for small molecule disruptors of the mitochondrial membrane potential - cell viability (AID 720634; calls by dose curve;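 further: human HepG2 liver cancer cells; nearly all actives have a fitted effect of over 20% in size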). The following applies: HepG2 viability, ATP luminescence (CellTiter-Glo), 1 h; series mostly up to 83.2 µM. The gist of the method:
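Cytotoxicity was quantified from ATP content by CellTiter-Glo luminescence in the same wells as the MMP dye read-out. HepG2 (2,000 cells/well) were plated overnight and exposed to compounds for 1 hr at 37 C.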
Background: In qHTS, concentration-response curves come from the screen itself.
In the case of `CN(C)C(=O)NC1(c2ccccc2)CCN(CCC[C@]2(c3ccc(Cl)c(Cl)c3)CCCN(C(=O)c3ccccc3)C2)CC1`, the Potency result was “inactive”.

Turning to `CCCCOc1cc(C(=O)NCCN(CC)CC)c2ccccc2n1`, the Potency result was “inactive”.

As for `CCCCNC(=S)NCCCC`, the Potency result is “inactive”.

For the compound `CCCOCCC`, the Potency entry is “inactive”.

For the compound `C=CCCC=C`, the Potency entry is “inactive”.

In the case of `Cc1cc(NS(=O)(=O)c2ccc(N)cc2)nc(C)n1`, the Potency result was “inactive”.

`CCCCNc1cc(C(=O)O)cc(S(N)(=O)=O)c1Oc1ccccc1`: the Potency result is “inactive”.

Turning to `CC(C)OC(C)C`, the Potency entry was “inactive”.

`Cc1cc(S(=O)(=O)O)c(N)cc1Cl`: the Potency entry is “inactive”.

As to `COc1cc(N)c(Cl)cc1C(=O)NC1CCN(Cc2ccccc2)CC1`, the Potency entry was “inactive”.

For `O=S(=O)(O)C(F)(F)F`, the Potency result is “inactive”.

With `Cc1cccc(C)c1NC(=O)CN1CCCCCC1`, the Potency entry was “inactive”.

For `C=CC1CO1` (stereo not drawn), the Potency entry is “inactive”.

Consider `C[C@]12C(=O)OC(=O)[C@H]1[C@H]1C=C[C@@H]2C1`, for which the Potency entry was “inactive”.

On to `CC(CNC1CCCCC1)OC(=O)c1ccccc1` (stereo not drawn), for which the Potency result is “inactive”.

Regarding `CCN[C@H]1CN(CCCOC)S(=O)(=O)c2sc(S(N)(=O)=O)cc21`, the Potency result was “inactive”.

As to `C=CCCCCCCCCO`, the Potency entry was “inactive”.

For the compound `CC1(C)O[C@@H]2C[C@H]3[C@@H]4CCC5=CC(=O)CC[C@]5(C)[C@@]4(F)[C@@H](O)C[C@]3(C)[C@]2(C(=O)CCl)O1`, the Potency entry was “inactive”.

Another test is described as follows: qHTS assay for small molecule disruptors of the mitochondrial membrane potential (AID 720635). Further: potency means the concentration at half of the fitted maximal effect. The following applies: HepG2 mitochondrial membrane potential, Mito-MPS dye ratio; series mostly up to 83.2 µM. Summed up: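 Mitochondrial membrane potential tracked with Mito-MPS dye, red aggregates (ex 540/em 590 nm) against green monomers (ex 490/em 535 nm). Compound treatment 1 hr at 37C, dye 30 min in HepG2.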
As for `CCN1CC(CCN2CCOCC2)C(c2ccccc2)(c2ccccc2)C1=O` (stereo not drawn), the Potency result was “inactive”.

Regarding `NC/C=C/C(=O)O`, the Potency result was “inactive”.

In the case of `CCCCNC(=S)NCCCC`, the Potency entry is “inactive”.

For `CCCOCCC`, the Potency result is “inactive”.

As for `FC(F)(F)C(Cl)(Cl)Cl`, the Potency result is “inactive”.

On to `COc1ccccc1OCC(O)COC(N)=O` (stereo not drawn), for which the Potency entry was “inactive”.

For the compound `O=Cc1ccc(F)c(Br)c1`, the Potency entry is “inactive”.

As to `C=CCc1cc(OC)c(O)c(C(=O)NCCO)c1`, the Potency entry is “inactive”.

As to `COc1ccccc1N1CCN(CCCNc2cc(=O)n(C)c(=O)n2C)CC1`, the Potency entry was “inactive”.

Turning to `CCCCCCC`, the Potency result was “inactive”.

`Cc1cc(S(=O)(=O)O)c(N)cc1Cl`: the Potency result is “inactive”.

Take `CCN(O)CC`: the Potency entry is “inactive”.

Consider `C=CC1CO1` (stereo not drawn), for which the Potency entry is “inactive”.

As to `CCCCC1CCC(=O)O1` (stereo not drawn), the Potency result was “inactive”.

For the compound `C1CSCCS1`, the Potency entry was “inactive”.

With `C=CC(C)(O)CC/C=C(\C)CCC=C(C)C` (stereo not drawn), the Potency was 12.4 µM (active) and 27.3 µM (active).

In the case of `CCOc1ccccc1N`, the Potency result is “inactive”.

As to `CCN[C@H]1CN(CCCOC)S(=O)(=O)c2sc(S(N)(=O)=O)cc21`, the Potency result was “inactive”.

As to `CC(C)C1=CC2=CC[C@@H]3[C@](C)(CCC[C@@]3(C)C(=O)O)[C@H]2CC1`, the Potency entry was “inactive”.

For `CC1(C)O[C@@H]2C[C@H]3[C@@H]4CCC5=CC(=O)CC[C@]5(C)[C@@]4(F)[C@@H](O)C[C@]3(C)[C@]2(C(=O)CCl)O1`, the Potency was 8.04 µM (active).

Another test in a line: qHTS assay to test for compound auto fluorescence at 590 nm (red) in HepG2 cells (AID 720674). Particulars: HepG2 autofluorescence, red 540/590 nm, 1 h; series mostly up to 91.3 µM. Summed up: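 Red autofluorescence (Ex/Em 540/590 nm, Rose Bengal sodium equivalents) was measured in HepG2 cells, 2,000 per well in MEM plus 10% FBS, plated overnight at 37 C. Readings were taken 1 hr after adding 23 nL compound or DMSO, at 37 C and 5% CO2.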
`CN(C)C(=O)NC1(c2ccccc2)CCN(CCC[C@]2(c3ccc(Cl)c(Cl)c3)CCCN(C(=O)c3ccccc3)C2)CC1`: the fluorescence, relative to Rose Bengal is -0.128% [at 18.6 µM] (inactive).

As to `CCCCOc1cc(C(=O)NCCN(CC)CC)c2ccccc2n1`, the fluorescence, relative to Rose Bengal is -0.403% [at 18.6 µM] (inactive).

In the case of `COC(=O)N[C@H](C(=O)N[C@@H](Cc1ccccc1)[C@@H](O)CN(Cc1ccc(-c2ccccn2)cc1)NC(=O)[C@@H](NC(=O)OC)C(C)(C)C)C(C)(C)C`, the result was inactive.

Take `COc1ccc(S(=O)(=O)Nc2nnc(CC(C)C)s2)cc1`: the call was inactive.

`CCN1CC(CCN2CCOCC2)C(c2ccccc2)(c2ccccc2)C1=O` (stereo not drawn): the compound was called inactive.

Regarding `NC/C=C/C(=O)O`, the compound was called inactive.

Consider `CCCCNC(=S)NCCCC`, for which the compound was classed as inactive.

With `CCCOCCC`, the compound was classed as inactive.

Take `FC(F)(F)C(Cl)(Cl)Cl`: the call was inactive.

On to `COc1ccccc1OCC(O)COC(N)=O` (stereo not drawn), for which the fluorescence, relative to Rose Bengal was -0.267% [at 18.6 µM] (inactive).

With `C=CCc1cc(OC)c(O)c(C(=O)NCCO)c1`, the outcome was inactive.

For `C=CCCC=C`, the compound was classed as inactive.

As for `CCCCCCC`, the outcome was inactive.

`CC(C)OC(C)C`: the outcome was inactive.

For `COc1cc(N)c(Cl)cc1C(=O)NC1CCN(Cc2ccccc2)CC1`, the fluorescence, relative to Rose Bengal was -0.629% [at 18.6 µM] (inactive).

As to `CCOC(=O)NCCC[Si](OCC)(OCC)OCC`, the call was inactive.

With `CCN(O)CC`, the compound was called inactive.

Regarding `O=S(=O)(O)C(F)(F)F`, the compound was classed as inactive.

For the compound `C=CC1CO1` (stereo not drawn), the outcome was inactive.

In the case of `C[C@]12C(=O)OC(=O)[C@H]1[C@H]1C=C[C@@H]2C1`, the outcome was inactive.

For `CCCCC1CCC(=O)O1` (stereo not drawn), the result was inactive.

Consider `C1CSCCS1`, for which the call was inactive.

For `CC(CNC1CCCCC1)OC(=O)c1ccccc1` (stereo not drawn), the fluorescence, relative to Rose Bengal was -0.352% [at 18.6 µM] (inactive).

On to `C=CC(C)(O)CC/C=C(\C)CCC=C(C)C` (stereo not drawn), for which the result was inactive.

With `CCOc1ccccc1N`, the outcome was inactive.

For the compound `C=CCCCCCCCCO`, the compound was classed as inactive.

Take `O=C(C(Cl)Cl)N1CCOC12CCCCC2`: the result was inactive.

Consider `CC(C)C1=CC2=CC[C@@H]3[C@](C)(CCC[C@@]3(C)C(=O)O)[C@H]2CC1`, for which the compound was classed as inactive.

Turning to `CC1(C)O[C@@H]2C[C@H]3[C@@H]4CCC5=CC(=O)CC[C@]5(C)[C@@]4(F)[C@@H](O)C[C@]3(C)[C@]2(C(=O)CCl)O1`, the fluorescence, relative to Rose Bengal was -0.0973% [at 18.6 µM] (inactive).
